In PubChem BioAssay (Tox21):
“And” between values parts separate entries of the source, which are not always exact repeats. Identical values can stand only once. Inconclusive results are not listed. Some structures have more than one record in an assay (separate samples or runs), and their calls can disagree. The source made the active and inactive calls. Unless noted, the call rests on the fitted dose curve.

Assays:
[1] = Nuclear factor erythroid 2-related factor 2/antioxidant responsive element (Nrf2/ARE) small molecule agonists: qHTS cell viability counter screen in human keratinocytes (AID 1919968; active means well fitted curve in the direction sought with a large enough effect in the repeat runs; an effect the other way counts as inactive or inconclusive; further: nearly all actives have a fitted effect of over 55% in size; further: potency means the concentration at half of the fitted maximal effect)
In short: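 Measured as CellTiter-Fluor fluorescence, this readout tracks cytotoxicity in the same wells as the ARE-luciferase screen. HaCaT reporter cells (1,500/well) received compounds after a 5 h pre-incubation and were exposed for 23 h.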

[2] = Nuclear factor erythroid 2-related factor 2/antioxidant responsive element (Nrf2/ARE) small molecule agonists: luciferase reporter gene qHTS assay in human keratinocytes (AID 1919969); further: nearly all actives have a fitted effect of over 35% in size; further: potency means the concentration at half of the fitted maximal effect
[3] = target: Gonadotropin-releasing hormone receptor (Homo sapiens) (UniProt P30968); assay: Human gonadotropin-releasing hormone receptor (GnRHR) small molecule agonists, calcium flux assay in GnRHR-HEK293 cells (AID 1920063); further: nearly all actives have a fitted effect of over 35% in size
Sequence of Gonadotropin-releasing hormone receptor (Homo sapiens) (P30968 whole entry, looked up): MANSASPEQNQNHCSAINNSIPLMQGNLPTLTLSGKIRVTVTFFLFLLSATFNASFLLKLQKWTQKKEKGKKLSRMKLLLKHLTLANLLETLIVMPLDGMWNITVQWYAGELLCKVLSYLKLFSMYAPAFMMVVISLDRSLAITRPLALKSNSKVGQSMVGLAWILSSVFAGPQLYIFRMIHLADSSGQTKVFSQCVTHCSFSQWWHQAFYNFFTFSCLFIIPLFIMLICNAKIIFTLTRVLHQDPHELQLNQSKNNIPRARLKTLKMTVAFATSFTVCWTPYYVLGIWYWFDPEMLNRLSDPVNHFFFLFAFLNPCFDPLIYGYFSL
In short: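 Fluorescence kinetics (480 nm excitation, 540 nm emission; 3 min, 1 s steps) report calcium mobilisation in human GnRHR-HEK293 cells in agonist mode. Dye incubation: 1 h, 37 C.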

[4] = target: KiSS-1 receptor (Homo sapiens) (UniProt Q969F8); assay: Human kisspeptin (KISS1R) small molecule agonists, calcium flux assay in KISS1R-HEK293 cells (AID 1920064; active means well fitted curve in the direction sought with a large enough effect in the repeat runs; an effect the other way counts as inactive or inconclusive)
Sequence of KiSS-1 receptor (Homo sapiens) (Q969F8 whole entry, looked up): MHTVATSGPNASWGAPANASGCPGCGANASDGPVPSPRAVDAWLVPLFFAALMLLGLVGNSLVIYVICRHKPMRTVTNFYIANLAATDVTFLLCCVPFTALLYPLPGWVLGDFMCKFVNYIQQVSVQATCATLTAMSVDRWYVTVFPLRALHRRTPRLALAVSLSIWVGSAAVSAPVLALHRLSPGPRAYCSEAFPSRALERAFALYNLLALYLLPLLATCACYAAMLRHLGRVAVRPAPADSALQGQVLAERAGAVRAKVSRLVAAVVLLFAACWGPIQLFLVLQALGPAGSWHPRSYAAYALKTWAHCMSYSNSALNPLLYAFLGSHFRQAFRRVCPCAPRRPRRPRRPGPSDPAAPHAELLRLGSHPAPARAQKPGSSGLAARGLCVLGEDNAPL
In short: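 Measures KISS1R agonism through calcium-sensitive dye fluorescence in stably transfected HEK293 cells, read for 3 min after pin-tool compound delivery; 15-point titrations in triplicate.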

[5] = G protein-coupled receptor (GPCR) small molecule agonists, calcium flux assay: HEK293 wild type cell line counter screen (AID 1920065)
In short: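 Readout: fluorescence at 480 nm excitation/540 nm emission, sampled at 1 s intervals for 3 min. Cells had been cultured 18 h, then dye-loaded 1 h at 37 C before compound or ATP addition.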

[6] = p53 small molecule agonists, cell-based qHTS assay with human liver microsomes (AID 1963577);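 further: p53 response element beta-lactamase reporter cells with liver microsomes plus NADPH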
In short: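 Metabolically competent format: test substances, human liver microsomes and NADPH (both 0.5 mg/mL final) incubated with p53RE-bla cells 16 h at 37 C. Beta-lactamase reporter signal then quantified by fluorescence.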

[7] = p53 small molecule agonists, cell-based qHTS assay with rat liver microsomes (AID 1963578)
In short: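 Each plate received p53RE-bla cells, then compound, then rat liver microsomes and NADPH (both 0.5 mg/mL final). Plates were held 16 h at 37 C, and beta-lactamase activity was detected with LiveBLAzer over 2 h.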

[8] = p53 small molecule agonists, cell-based qHTS assay with human liver microsomes: qHTS cell viability counter screen (AID 1963579); further: nearly all actives have a fitted effect of over 45% in size
In short: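 Tox21 library compounds, delivered from DMSO stocks, were tested on p53RE-bla cells together with 0.5 mg/mL human liver microsomes and 0.5 mg/mL NADPH (final) over 16 h at 37 C; CellTiter-Glo luminescence served as the cytotoxicity measure.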

[9] = p53 small molecule agonists, cell-based qHTS assay with rat liver microsomes: qHTS cell viability counter screen (AID 1963580); further: nearly all actives have a fitted effect of over 45% in size; further: potency means the concentration at half of the fitted maximal effect
In short: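 Intracellular ATP, by CellTiter-Glo luminescence, defines viability. HCT-116 p53RE-bla cells, 4,000 per well, were compound-treated in the presence of rat liver microsomes and NADPH for 16 h at 37 C.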

[10] = p53 small molecule agonists, cell-based qHTS assay: qHTS cell viability counter screen (AID 1963581); further: nearly all actives have a fitted effect of over 45% in size; further: potency means the concentration at half of the fitted maximal effect
In short: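 In the same plates used for the p53 bla reporter, HCT-116 cells given compounds for 16 h at 37 C received CellTiter-Glo; luminescence was recorded 30 min later at room temperature.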

[11] = p53 small molecule agonists, cell-based qHTS assay (AID 1963582; active means well fitted activation curve with a large enough effect in the signal ratio in the repeat runs, not every such curve was filed as active; the % refers to the signal ratio)
In short: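 Compounds are pin-transferred in DMSO onto p53RE-bla cells and incubated 16 h at 37 C. The B/G FRET beta-lactamase substrate is then applied for 2 h at RT and fluorescence recorded.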

[12] = target: 5-hydroxytryptamine receptor 2A (Homo sapiens) (UniProt P28223); assay: 5-hydroxytryptamine receptor 2A (HTR2A) small molecule antagonists, cell-based qHTS assay (AID 1963586); further: nearly all actives have a fitted effect of over 45% in size
Sequence of 5-hydroxytryptamine receptor 2A (Homo sapiens) (P28223 whole entry, looked up): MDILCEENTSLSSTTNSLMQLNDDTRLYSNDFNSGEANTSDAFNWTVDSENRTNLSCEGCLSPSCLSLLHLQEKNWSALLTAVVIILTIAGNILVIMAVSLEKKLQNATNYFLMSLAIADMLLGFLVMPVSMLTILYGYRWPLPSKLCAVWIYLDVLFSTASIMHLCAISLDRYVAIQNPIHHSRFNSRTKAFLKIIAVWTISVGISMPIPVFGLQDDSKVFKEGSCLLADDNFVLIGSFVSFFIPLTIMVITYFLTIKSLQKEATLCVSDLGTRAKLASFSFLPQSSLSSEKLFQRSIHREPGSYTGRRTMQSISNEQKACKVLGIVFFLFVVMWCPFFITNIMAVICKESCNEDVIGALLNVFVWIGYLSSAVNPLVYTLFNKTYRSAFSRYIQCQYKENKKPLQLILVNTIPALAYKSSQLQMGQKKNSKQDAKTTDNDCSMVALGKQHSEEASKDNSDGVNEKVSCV
In short: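 Antagonist-mode intracellular calcium assay: DOI (4 nM) added after 5 min compound pre-incubation at room temperature to dye-loaded HTR2A-CHO cells. Fluorescence followed for 3 min, sampled every second.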

[13] = target: 5-hydroxytryptamine receptor 2A (Homo sapiens) (UniProt P28223); assay: 5-hydroxytryptamine receptor 2A (HTR2A) small molecule agonists, cell-based qHTS assay (AID 1963587); further: nearly all actives have a fitted effect of over 30% in size
In short: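 Kinetic calcium-flux fluorescence (2 min, 1 sec intervals) after compound addition in agonist mode. HTR2A-CHO cells were cultured 18 h, then dye-loaded 1 h at 37 C.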

[14] = target: Muscarinic acetylcholine receptor M1 (Homo sapiens) (UniProt P11229); assay: Cholinergic receptor muscarinic 1 (CHRM1) small molecule antagonists, cell-based qHTS assay (AID 1963588); further: nearly all actives have a fitted effect of over 40% in size; further: potency means the concentration at half of the fitted maximal effect
Sequence of Muscarinic acetylcholine receptor M1 (Homo sapiens) (P11229 whole entry, looked up): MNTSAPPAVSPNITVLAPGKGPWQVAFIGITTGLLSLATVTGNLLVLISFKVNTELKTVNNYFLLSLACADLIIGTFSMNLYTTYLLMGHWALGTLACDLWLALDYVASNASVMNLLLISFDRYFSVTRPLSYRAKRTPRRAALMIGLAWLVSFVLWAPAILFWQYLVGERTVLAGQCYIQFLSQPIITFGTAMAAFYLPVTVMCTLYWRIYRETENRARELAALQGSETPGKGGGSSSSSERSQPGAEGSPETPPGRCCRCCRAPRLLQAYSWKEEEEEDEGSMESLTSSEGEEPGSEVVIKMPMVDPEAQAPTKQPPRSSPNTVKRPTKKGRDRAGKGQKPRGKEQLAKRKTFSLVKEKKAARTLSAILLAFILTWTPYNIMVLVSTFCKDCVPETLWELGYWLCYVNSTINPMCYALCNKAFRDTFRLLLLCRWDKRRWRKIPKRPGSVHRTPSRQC
In short: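 CHRM1-CHO calcium-flux assay, antagonist mode. Cells were seeded 18 h, dye-loaded 1 h at 37 C and given compound for 5 min at RT, then acetylcholine was added at 50nM. FDSS fluorescence was read 3 min; 15 concentrations, three runs.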

[15] = target: Muscarinic acetylcholine receptor M1 (Homo sapiens) (UniProt P11229); assay: Cholinergic receptor muscarinic 1 (CHRM1) small molecule agonists, cell-based qHTS assay (AID 1963589); further: nearly all actives have a fitted effect of over 35% in size
In short: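 Each compound was tested at 15 concentrations across three independent runs on dye-loaded CHO cells stably expressing human CHRM1, reading intracellular calcium fluorescence kinetically at 1 sec intervals.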

[16] = target: Beta-2 adrenergic receptor (Homo sapiens) (UniProt P07550); assay: Adrenergic beta2 receptor (ADRB2) small molecule antagonists, cell-based qHTS assay (AID 1963592); further: series mostly up to about 92 µM; nearly all actives have a fitted effect of over 50% in size
Sequence of Beta-2 adrenergic receptor (Homo sapiens) (P07550 whole entry, looked up): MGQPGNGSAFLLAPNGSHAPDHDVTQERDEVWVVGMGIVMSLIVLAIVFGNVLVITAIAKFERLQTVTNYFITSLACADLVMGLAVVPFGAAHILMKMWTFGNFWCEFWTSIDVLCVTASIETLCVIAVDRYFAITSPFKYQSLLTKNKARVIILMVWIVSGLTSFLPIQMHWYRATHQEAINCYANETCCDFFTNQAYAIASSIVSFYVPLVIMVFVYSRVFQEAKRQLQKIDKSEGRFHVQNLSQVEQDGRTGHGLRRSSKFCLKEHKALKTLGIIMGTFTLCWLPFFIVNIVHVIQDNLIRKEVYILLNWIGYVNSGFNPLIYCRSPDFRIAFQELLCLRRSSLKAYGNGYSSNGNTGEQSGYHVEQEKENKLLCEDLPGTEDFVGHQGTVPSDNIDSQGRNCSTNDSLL
In short: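 Cells (CHO, stable ADRB2 overexpression) incubated 18-20hr at 37C; compounds added from DMSO; agonist mix (1nM isoproterenol, 100uM IBMX, 25uM Ro-20-1724) added; 0.5hr RT; d2-cAMP and anti-cAMP-cryptate added; 1hr RT; 665/615 nm read.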

[17] = target: D(2) dopamine receptor (Homo sapiens) (UniProt P14416); assay: Dopamine D2 receptor (DRD2) small molecule antagonists, cell-based qHTS assay (AID 1963595; active means well fitted inhibition curve with a large enough effect in the signal ratio in the repeat runs, with a control signal flat; the % refers to the signal ratio)
Sequence of D(2) dopamine receptor (Homo sapiens) (P14416 whole entry, looked up): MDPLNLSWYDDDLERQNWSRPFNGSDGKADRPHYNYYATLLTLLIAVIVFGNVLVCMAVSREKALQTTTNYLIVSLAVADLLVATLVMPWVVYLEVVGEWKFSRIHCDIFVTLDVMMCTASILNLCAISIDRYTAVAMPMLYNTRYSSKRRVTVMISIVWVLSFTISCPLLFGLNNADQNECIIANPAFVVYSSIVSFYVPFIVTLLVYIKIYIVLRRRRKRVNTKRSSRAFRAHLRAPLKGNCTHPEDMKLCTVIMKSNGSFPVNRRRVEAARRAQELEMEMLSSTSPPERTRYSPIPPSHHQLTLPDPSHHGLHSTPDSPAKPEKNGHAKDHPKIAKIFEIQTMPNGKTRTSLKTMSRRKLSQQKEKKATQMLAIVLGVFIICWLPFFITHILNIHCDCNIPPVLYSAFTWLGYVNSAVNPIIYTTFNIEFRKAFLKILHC
In short: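 HEK293 cells stably expressing DRD2, preincubated with 0.1 mM Ro20-1724 and compounds 10 min, were stimulated with 200 nM NKH477 plus 12 nM quinpirole for 30 min at room temperature; cAMP measured by HTRF (665/620 nm).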

[18] = cAMP Responsive Elements (CRE) small molecule antagonists, cell-based qHTS assay (AID 1963591; active means well fitted inhibition curve with a large enough effect in the signal ratio in the repeat runs, not every such curve was filed as active; the % refers to the signal ratio)
In short: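 Inhibition of NKH477-driven (0.25 uM final) CRE-beta-lactamase signal in HEK293T cells, 3 h compound exposure at 37 °C, detected by FRET substrate fluorescence.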

[19] = target: D(2) dopamine receptor (Homo sapiens) (UniProt P14416); assay: Dopamine D2 receptor (DRD2) small molecule agonists, cell-based qHTS assay (AID 1963594); further: nearly all actives have a fitted effect of over 35% in size
In short: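 cAMP accumulation in DRD2-HEK293 cells measured by HTRF after 1 h detection; compounds added 10 min before NKH477 (200nM […]) forskolin-analogue stimulation, 30 min at room temperature, with Ro20-1724 present at 0.1 mM final.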

[20] = cAMP Responsive Elements (CRE) small molecule agonists, cell-based qHTS assay (AID 1963590)
In short: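 Cell line: CRE-bla HEK 293T; medium DMEM/10% dialyzed FBS/0.1 mM NEAA/1 mM pyruvate/25 mM HEPES; 3 h compound exposure; beta-lactamase FRET readout after 2 h substrate loading at RT.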
On the % scale 0 is the no-effect control and ±100 the full control effect.

CC(=O)Oc1ccccc1C(=O)Nc1ncc([N+](=O)[O-])s1
inactive: Potency [3] | Potency [4] | Potency [5] | Potency [6] | Potency [7] | Potency [8] | Potency [11] | Potency [12] | Potency [13] | Potency [14] | Potency [15] | Potency [16] | Potency [17]
41.6 µM (active) and inactive: Potency [9]
active: Potency [1] 55.6 µM | Potency [2] 39.3 µM and 29.8 µM | Potency [10] 11.7 µM

O=C(c1ccccc1)C1(O)CCCCC1
inactive: Potency [1] | Potency [2] | Potency [3] | Potency [4] | Potency [5] | Potency [6] | Potency [7] | Potency [8] | Potency [9] | Potency [10] | Potency [11] | Potency [12] | Potency [13] | Potency [14] | Potency [15] | Potency [18] | Potency [19] | Potency [17]

COC(=O)c1ccc2cc(C(=O)OC)ccc2c1
inactive: activity change, negative = cytotoxicity [1] 1.05% [at 19 µM] | activity, positive = activation [2] 20.6% [at 19 µM] | activity change [3] 0.0273% [at 11.8 µM, stronger effect = higher value] | activation [4] 2.25% [at 15.8 µM] | activation [5] 0.0113% [at 11.8 µM] | activation [6] -11.1% [at 13.5 µM] | activation [7] -1.04% [at 13.6 µM] | activity change, negative = cytotoxicity [8] -6.68% [at 13.5 µM] | activity change, negative = cytotoxicity [9] -1.51% [at 13.5 µM] | activity change, negative = cytotoxicity [10] 11% [at 13.5 µM] | activation [11] -2.37% [at 13.5 µM] | activity, negative = inhibition [12] 2.21% [at 12.7 µM] | activation [13] -0.775% [at 15.9 µM] | activity, negative = inhibition [14] -8% [at 12.6 µM] | activation [20] -2.52% [at 19 µM] | activity change, negative = inhibition [18] -4.98% [at 18.9 µM] | activity change, negative = inhibition [16] -9.16% [at 19 µM] | activation [19] -0.16% [at 19 µM] | activity change, negative = inhibition [17] -2.05% [at 18.9 µM]

NC(=O)c1ccc([N+](=O)[O-])cc1Cl
inactive: Potency [1] | Potency [2] | Potency [3] | Potency [4] | Potency [5] | Potency [6] | Potency [7] | Potency [8] | Potency [9] | Potency [10] | Potency [11] | Potency [12] | Potency [13] | Potency [14] | Potency [15] | Potency [18] | Potency [16] | Potency [19] | Potency [17]

CCCCOC(=O)CCCCCCCC(=O)OCCCC
inactive: Potency [1] | Potency [2] | Potency [3] | Potency [4] | Potency [5] | Potency [6] | Potency [7] | Potency [8] | Potency [9] | Potency [10] | Potency [11] | Potency [12] | Potency [13] | Potency [14] | Potency [20] | Potency [18] | Potency [16] | Potency [19] | Potency [17]

C=C(C)[C@@H]1CC[C@@H](C)C[C@@H]1O
inactive: Potency [1] | Potency [2] | Potency [3] | Potency [4] | Potency [5] | Potency [6] | Potency [7] | Potency [8] | Potency [9] | Potency [10] | Potency [11] | Potency [12] | Potency [13] | Potency [14] | Potency [20] | Potency [18] | Potency [16] | Potency [19] | Potency [17]

CCN1C(=O)c2ccccc2C1Nc1ccc(OCCN2CCCCC2)cc1 (stereo not given)
inactive: Potency [1] | Potency [2] | Potency [3] | Potency [4] | Potency [5] | Potency [6] | Potency [7] | Potency [8] | Potency [9] | Potency [10] | Potency [11] | Potency [12] | Potency [13] | Potency [15] | Potency [18] | Potency [16] | Potency [19] | Potency [17]
active: Potency [14] 3.65 µM
